Source: the supplement of paper PMC10849652
The full data set covers some 7,900 targets. This sample favours those with a hit. About 0.6% of all pairs of compound and target were hits. Unmarked numbers belong to inactive results.

Tests used:
Test in all cases: log2 fold change, soluble protein after heating vs DMSO (PISA); higher = thermal stabilisation; K562 cells, 10 uM, 30 min; active = over 0.2 and 3.5 SD of the protein, either way, in both replicates (recomputed)
[1] = compound: NC(=O)Nc1cc(-c2cccc(F)c2)sc1C(=O)N[C@H]1CCCNC1
Outline: (§1)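 Soluble protein was defined as the supernatant after 21,000xg for 90 min. It came from K562 cells at 2×10^6 cells/mL given 10 μM compound for 30 min, heated in aliquots for 3 min across 48°C-58°C, pooled, and extracted in PBS with 0.5% NP-40 at 4°C, and was quantified by TMTpro 16plex LC-MS/MS with equalised channel sums. Thermal stability against control samples, from duplicates, is reported as log2 fold change.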

[2] = compound: NC(=O)c1cnc(N[C@@H]2CCCC[C@@H]2N)nc1Nc1cccc(-n2nccn2)c1
Outline: as §1

[3] = compound: NC1(c2ccc(-c3nc4ccn5c(=O)[nH]nc5c4cc3-c3ccccc3)cc2)CCC1
Outline: as §1

[4] = compound: NCC(=O)Nc1ccc(-n2nc(C(F)(F)F)cc2-c2ccc3c(ccc4ccccc43)c2)cc1
Outline: as §1

entinostat = compound: Nc1ccccc1NC(=O)c1ccc(CNC(=O)OCc2cccnc2)cc1 [entinostat]
Outline: as §1

vorinostat = compound: O=C(CCCCCCC(=O)Nc1ccccc1)NO [vorinostat]
Outline: as §1

citarinostat = compound: O=C(CCCCCCNC(=O)c1cnc(N(c2ccccc2)c2ccccc2Cl)nc1)NO [citarinostat]
Outline: as §1

silmitasertib = compound: O=C(O)c1ccc2c(c1)nc(Nc1cccc(Cl)c1)c1ccncc12 [silmitasertib]
Outline: as §1

[5] = compound: O=C1NC(=O)C(c2cnc3ccccn23)=C1c1cn2c3c(cc(F)cc13)CN(C(=O)N1CCCCC1)CC2
Outline: as §1

[6] = compound: c1cc(OCCN2CCCCC2)cc(-c2n[nH]c3ccc(-c4nnc[nH]4)cc23)c1
Outline: as §1

entospletinib = compound: c1cn2cc(-c3ccc4cn[nH]c4c3)nc(Nc3ccc(N4CCOCC4)cc3)c2n1 [entospletinib]
Outline: as §1

UniProt Q96KP1, sequence (Q96KP1 whole entry, looked up): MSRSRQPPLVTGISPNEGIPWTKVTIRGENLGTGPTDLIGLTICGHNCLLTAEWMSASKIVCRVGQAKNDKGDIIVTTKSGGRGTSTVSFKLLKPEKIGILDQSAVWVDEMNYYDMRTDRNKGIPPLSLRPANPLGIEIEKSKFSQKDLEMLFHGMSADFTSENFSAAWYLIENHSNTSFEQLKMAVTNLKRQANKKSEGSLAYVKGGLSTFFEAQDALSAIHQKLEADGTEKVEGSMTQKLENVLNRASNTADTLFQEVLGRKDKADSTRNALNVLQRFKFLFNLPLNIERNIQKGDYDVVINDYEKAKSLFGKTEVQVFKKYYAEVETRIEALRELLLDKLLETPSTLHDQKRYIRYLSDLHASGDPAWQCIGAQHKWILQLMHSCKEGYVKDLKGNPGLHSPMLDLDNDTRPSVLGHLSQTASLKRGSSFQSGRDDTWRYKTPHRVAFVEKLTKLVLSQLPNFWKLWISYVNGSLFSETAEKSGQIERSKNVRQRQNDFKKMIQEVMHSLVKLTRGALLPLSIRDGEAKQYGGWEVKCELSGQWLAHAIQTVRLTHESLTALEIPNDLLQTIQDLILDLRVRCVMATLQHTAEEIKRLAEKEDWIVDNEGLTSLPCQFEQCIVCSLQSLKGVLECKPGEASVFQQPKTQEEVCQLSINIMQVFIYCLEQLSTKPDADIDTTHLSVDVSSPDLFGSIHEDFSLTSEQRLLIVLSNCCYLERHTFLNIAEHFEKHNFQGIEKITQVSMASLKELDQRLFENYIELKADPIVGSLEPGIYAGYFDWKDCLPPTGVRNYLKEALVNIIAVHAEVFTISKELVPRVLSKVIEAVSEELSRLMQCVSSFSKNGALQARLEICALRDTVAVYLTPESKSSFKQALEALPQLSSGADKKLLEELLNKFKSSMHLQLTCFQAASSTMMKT
UniProt Q9NX74, sequence (Q9NX74 whole entry, looked up): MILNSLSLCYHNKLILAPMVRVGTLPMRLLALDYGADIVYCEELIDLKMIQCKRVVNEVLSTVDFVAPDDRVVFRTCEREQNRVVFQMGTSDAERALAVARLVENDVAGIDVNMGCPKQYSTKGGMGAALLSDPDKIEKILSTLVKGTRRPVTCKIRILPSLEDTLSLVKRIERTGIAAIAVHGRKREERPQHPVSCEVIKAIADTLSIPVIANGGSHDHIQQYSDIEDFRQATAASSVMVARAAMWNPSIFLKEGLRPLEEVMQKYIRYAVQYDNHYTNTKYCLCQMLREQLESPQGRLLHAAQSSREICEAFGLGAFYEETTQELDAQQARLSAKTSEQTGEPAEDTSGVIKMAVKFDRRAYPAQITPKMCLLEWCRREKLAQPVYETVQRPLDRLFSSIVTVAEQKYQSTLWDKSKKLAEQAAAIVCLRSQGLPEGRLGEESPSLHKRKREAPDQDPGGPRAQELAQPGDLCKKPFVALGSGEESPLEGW
UniProt Q15075, sequence (Q15075 whole entry, looked up): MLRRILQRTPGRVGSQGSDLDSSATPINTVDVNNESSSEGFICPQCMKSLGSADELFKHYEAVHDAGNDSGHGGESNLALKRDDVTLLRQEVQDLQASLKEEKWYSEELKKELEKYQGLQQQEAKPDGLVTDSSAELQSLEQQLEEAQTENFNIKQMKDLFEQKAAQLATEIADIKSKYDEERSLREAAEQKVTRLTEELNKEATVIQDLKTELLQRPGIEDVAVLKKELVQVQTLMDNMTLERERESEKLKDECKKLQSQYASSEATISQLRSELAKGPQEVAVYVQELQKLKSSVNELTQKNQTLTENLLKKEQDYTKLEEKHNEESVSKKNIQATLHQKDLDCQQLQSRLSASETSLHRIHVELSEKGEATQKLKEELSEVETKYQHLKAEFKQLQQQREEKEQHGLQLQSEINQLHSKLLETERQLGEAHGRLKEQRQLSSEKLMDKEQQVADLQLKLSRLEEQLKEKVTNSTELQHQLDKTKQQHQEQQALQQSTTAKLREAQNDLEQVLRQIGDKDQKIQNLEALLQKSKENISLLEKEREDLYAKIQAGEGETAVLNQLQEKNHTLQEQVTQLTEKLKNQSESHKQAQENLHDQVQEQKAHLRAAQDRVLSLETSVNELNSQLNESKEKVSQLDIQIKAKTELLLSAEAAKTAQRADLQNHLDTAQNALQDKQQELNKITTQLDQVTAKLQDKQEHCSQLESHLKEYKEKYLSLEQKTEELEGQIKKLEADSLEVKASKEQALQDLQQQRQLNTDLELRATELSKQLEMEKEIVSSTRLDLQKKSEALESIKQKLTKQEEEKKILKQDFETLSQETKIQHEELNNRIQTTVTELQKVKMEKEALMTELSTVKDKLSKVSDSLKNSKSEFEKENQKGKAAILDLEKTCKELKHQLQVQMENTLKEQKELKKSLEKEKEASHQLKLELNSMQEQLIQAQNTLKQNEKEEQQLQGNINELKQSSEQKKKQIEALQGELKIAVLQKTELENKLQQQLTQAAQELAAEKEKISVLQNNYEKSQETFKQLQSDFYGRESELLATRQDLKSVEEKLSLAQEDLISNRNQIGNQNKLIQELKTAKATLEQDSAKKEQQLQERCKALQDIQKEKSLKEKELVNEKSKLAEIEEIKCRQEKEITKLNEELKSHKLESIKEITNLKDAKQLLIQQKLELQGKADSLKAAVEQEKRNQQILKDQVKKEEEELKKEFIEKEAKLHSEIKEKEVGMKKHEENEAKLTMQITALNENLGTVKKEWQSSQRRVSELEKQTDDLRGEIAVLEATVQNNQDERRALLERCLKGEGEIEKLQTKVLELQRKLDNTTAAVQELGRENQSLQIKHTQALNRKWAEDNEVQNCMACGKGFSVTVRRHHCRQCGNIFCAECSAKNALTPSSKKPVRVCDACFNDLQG
UniProt O60911, sequence (O60911 whole entry, looked up): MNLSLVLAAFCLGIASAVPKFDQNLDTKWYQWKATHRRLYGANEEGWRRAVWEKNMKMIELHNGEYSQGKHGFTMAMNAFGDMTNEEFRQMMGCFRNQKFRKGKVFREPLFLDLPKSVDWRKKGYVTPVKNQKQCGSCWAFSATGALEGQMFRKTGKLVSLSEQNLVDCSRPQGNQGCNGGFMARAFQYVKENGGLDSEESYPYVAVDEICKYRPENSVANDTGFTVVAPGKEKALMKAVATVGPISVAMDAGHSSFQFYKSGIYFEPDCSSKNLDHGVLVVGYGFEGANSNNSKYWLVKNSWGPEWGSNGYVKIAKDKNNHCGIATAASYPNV
UniProt Q14689, sequence (Q14689 whole entry, looked up): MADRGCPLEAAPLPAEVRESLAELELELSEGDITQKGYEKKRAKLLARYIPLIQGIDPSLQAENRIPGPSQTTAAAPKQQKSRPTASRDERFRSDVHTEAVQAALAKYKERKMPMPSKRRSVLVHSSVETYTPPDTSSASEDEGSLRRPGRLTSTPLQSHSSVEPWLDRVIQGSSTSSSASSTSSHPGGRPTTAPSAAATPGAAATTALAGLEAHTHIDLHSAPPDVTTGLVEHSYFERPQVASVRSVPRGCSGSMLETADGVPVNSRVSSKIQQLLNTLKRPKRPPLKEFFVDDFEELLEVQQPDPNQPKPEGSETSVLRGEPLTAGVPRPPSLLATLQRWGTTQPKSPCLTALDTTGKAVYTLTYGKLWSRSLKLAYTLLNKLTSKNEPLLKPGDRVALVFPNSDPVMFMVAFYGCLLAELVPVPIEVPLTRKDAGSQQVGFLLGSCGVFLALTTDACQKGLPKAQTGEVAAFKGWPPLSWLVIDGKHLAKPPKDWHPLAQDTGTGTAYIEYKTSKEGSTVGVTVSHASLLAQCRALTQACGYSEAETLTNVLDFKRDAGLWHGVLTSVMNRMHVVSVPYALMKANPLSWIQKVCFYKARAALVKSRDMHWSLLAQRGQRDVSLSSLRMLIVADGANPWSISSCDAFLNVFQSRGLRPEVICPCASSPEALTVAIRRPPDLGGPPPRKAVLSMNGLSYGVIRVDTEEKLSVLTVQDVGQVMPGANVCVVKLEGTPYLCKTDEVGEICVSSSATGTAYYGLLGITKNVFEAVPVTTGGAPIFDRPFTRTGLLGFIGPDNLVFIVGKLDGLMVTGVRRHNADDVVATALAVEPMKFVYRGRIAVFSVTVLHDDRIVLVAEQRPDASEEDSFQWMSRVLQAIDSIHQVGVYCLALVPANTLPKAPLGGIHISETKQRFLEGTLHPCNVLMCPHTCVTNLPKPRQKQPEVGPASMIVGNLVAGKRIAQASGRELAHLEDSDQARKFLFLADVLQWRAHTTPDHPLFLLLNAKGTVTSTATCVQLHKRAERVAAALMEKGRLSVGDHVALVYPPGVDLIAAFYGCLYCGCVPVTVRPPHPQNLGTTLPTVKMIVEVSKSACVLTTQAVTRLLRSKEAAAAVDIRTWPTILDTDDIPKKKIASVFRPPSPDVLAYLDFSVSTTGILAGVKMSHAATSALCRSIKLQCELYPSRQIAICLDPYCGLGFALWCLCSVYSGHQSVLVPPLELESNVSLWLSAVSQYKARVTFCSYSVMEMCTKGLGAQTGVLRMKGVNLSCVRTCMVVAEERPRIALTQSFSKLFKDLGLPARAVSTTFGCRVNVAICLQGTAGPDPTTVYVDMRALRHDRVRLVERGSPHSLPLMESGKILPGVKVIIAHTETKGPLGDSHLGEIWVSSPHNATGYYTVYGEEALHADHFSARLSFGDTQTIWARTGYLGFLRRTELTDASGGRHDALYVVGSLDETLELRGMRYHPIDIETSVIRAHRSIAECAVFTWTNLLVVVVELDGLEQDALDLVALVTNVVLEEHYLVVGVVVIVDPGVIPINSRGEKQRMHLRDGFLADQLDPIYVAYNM
UniProt P98173, sequence (P98173 whole entry, looked up): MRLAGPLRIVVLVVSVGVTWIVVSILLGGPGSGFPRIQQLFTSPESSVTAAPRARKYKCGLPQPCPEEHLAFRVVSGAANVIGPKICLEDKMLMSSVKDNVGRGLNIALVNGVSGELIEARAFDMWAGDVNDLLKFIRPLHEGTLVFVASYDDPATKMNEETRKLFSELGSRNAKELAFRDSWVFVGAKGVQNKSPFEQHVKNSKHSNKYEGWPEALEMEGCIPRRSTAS

Target	log2 fold change [1]	log2 fold change [2]	log2 fold change [3]	log2 fold change [4]	log2 fold change (entinostat)	log2 fold change (vorinostat)	log2 fold change (citarinostat)	log2 fold change (silmitasertib)	log2 fold change [5]	log2 fold change [6]	log2 fold change (entospletinib)
CYBA (UniProt P13498)	-0.028	-0.141	-0.044	-0.13	-0.004	0.018	-0.01	0	-0.01	-0.041	0.069
EFCAB14 (UniProt O75071)	0.024	0.218	-0.123	-0.006	0.007	-0.057	0.181	0.022	-0.031	-0.075	0.001
FADS3 (UniProt Q9Y5Q0)	-0.086	-0.096	-0.074	0.079	-0.06	0.024	0.022	-0.008	0.259	-0.034	0.035
FAF2 (UniProt Q96CS3)	-0.016	-0.038	-0.038	-0.027	0.021	0.092	0.015	0.007	-0.054	-0.018	-0.015
DNAJC1 (UniProt Q96KC8)	0.013	-0.055	-0.082	-0.08	0.042	0.106	0.017	0.01	-0.016	-0.083	0.015
DTWD1 (UniProt Q8N5C7)	-0.001	0.014	-0.147	-0.04	0.063	0.246 (active)	-0.001	-0.004	0.014	-0.064	0.039
DDX46 (UniProt Q7L014)	-0.185	-0.087	-0.178	-0.197	0.095	0	0.103	0.018	-0.243	0.084	-0.043
CTSV (UniProt O60911)	0	-0.066	-0.296	-0.052	-0.063	-0.029	-0.008	0.027	-0.105	0.165	0.013
FAM83D (UniProt Q9H4H8)	-0.031	-0.073	-0.072	0.075	0.008	0.066	0.115	0.048	-0.058	0.059	0.028
DDX39A (UniProt O00148)	-0.067	-0.04	0.057	-0.042	-0.003	0.048	-0.006	-0.011	-0.107	-0.233	0.022
DHCR7 (UniProt Q9UBM7)	0.08	0.014	0.239	-0.134	0.082	0.03	-0.023	-0.084	-0.04	-0.026	-0.045
DLD (UniProt P09622)	0.003	0.007	-0.088	0.033	-0.013	-0.02	0.011	-0.042	-0.004	-0.093	0.051
DCTPP1 (UniProt Q9H773)	-0.051	0.117	-0.014	0.028	0.062	-0.093	0.005	-0.003	-0.001	0.008	-0.008
ETNK1 (UniProt Q9HBU6)	0.25 (active)	0.011	-0.144	-0.057	0.089	-0.01	0.019	0.041	0.208	-0.084	-0.008
DNTTIP2 (UniProt Q5QJE6)	0.14	-0.054	0.155	0.029	-0.03	0.045	0.016	0.102	-0.028	-0.095	0.108
DOCK8 (UniProt Q8NF50)	-0.088	0.073	0.461	0.036	0.079	0.031	0.064	0.254	-0.12	0.07	-0.044
ECH1 (UniProt Q13011)	0	-0.101	0.295	-0.078	-0.025	-0.015	0.002	-0.072	-0.076	0.038	0.024
EHD2 (UniProt Q9NZN4)	-0.034	-0.048	-0.072	-0.096	0.033	0.055	0.048	0.012	-0.04	-0.015	-0.038
EEA1 (UniProt Q15075)	0.013	-0.014	0.006	-0.014	-0.023	0.004	-0.001	0.015	0.006	-0.043	-0.005
DHX16 (UniProt O60231)	0.005	0.018	-0.021	-0.044	0.013	0.001	0.049	-0.142	-0.012	-0.041	0.01
DIP2A (UniProt Q14689)	-0.056	0.007	-0.356	0.017	0.002	0.031	0.043	0.1	-0.016	0.004	-0.128
EHBP1L1 (UniProt Q8N3D4)	-0.091	-0.04	-0.039	-0.039	0	0.054	0.041	0.015	-0.043	-0.101	-0.013
DTWD2 (UniProt Q8NBA8)	0.284	-0.03	-0.058	0.068	-0.079	0	0.152	0.089	0.26	-0.123	0.127
CTNNB1 (UniProt P35222)	-0.14	-0.06	-0.18	-0.2	-0.078	-0.001	0.093	0.03	1.3 (active)	-0.107	-0.212
DFFB (UniProt O76075)	0.028	-0.064	-0.037	0.069	0	0.016	0.057	0.087	0.048	-0.08	-0.024
EDC4 (UniProt Q6P2E9)	-0.06	-0.024	-0.026	-0.082	0.026	-0.023	0.035	-0.05	-0.066	-0.253 (active)	0.044
DCAF16 (UniProt Q9NXF7)	-0.122	-0.109	-0.09	-0.036	0.02	0.004	0.07	0.082	-0.09	-0.041	0
EIF4G1 isoform 8 (UniProt Q04637)	-0.104	-0.273	-0.154	-0.106	0.185	0.116	0.058	-0.045	0.194	-0.269	0.024

Target	log2 fold change [1]	log2 fold change [2]	log2 fold change [3]	log2 fold change [4]	log2 fold change (entinostat)	log2 fold change (vorinostat)	log2 fold change (citarinostat)	log2 fold change (silmitasertib)	log2 fold change [5]	log2 fold change [6]	log2 fold change (entospletinib)
FAM118A (UniProt Q9NWS6)	0.052	-0.129	-0.351	0.015	0.149	0.054	-0.289	0.166	-0.088	0.322	0.248
ELOVL1 (UniProt Q9BW60)	0.017	-0.191	-0.087	-0.055	0.05	0.321	-0.006	-0.046	0.002	0.035	-0.007
CUTA isoform 2 (UniProt O60888)	-0.022	0.153	0.013	0.063	0.019	-0.005	0.113	-0.031	-0.132	-0.046	-0.027
EXOC7 (UniProt Q9UPT5)	0.009	-0.142	-0.223	-0.022	0.04	0.09	0.077	0.052	0.028	-0.012	-0.106
DUS2 (UniProt Q9NX74)	0.051	-0.066	-0.091	-0.004	0.008	0.041	0.124	0.092	-0.424 (active)	0.038	-0.063
EEF1G isoform 2 (UniProt P26641)	-0.005	-0.039	-0.1	0.011	0.036	0.059	0.035	0.014	0.003	-0.046	-0.012
DPYSL2 (UniProt Q16555)	0.053	0.01	0.014	-0.056	-0.037	0.276	-0.017	-0.118	-0.224	-0.054	-0.015
FAM3A (UniProt P98173)	0.022	-0.028	-0.21 (active)	0.006	-0.097	-0.01	0	-0.015	0.034	-0.028	0.023
ERLIN2 (UniProt O94905)	0.04	-0.047	-0.01	-0.062	0.032	0.048	0.011	0.002	0.069	-0.044	-0.062
EEF1D isoform 2 (UniProt P29692)	-0.02	-0.06	-0.034	-0.105	0.018	-0.02	0.017	0.108	-0.001	-0.067	0.031
DNM2 (UniProt P50570)	-0.019	-0.037	-0.153	-0.023	0.005	0.03	0.051	-0.054	0.008	-0.014	-0.017
EOGT (UniProt Q5NDL2)	-0.008	-0.063	-0.045	-0.011	0.031	-0.092	-0.016	0.038	0.009	-0.063	0.005
DMAC1 (UniProt Q96GE9)	0.136	0.031	0.015	-0.07	-0.004	0.019	-0.003	-0.185	-0.427	0.113	0.073
EXOC2 (UniProt Q96KP1)	0.039	-0.084	-0.218	-0.024	0.052	-0.013	0.105	0.035	0.028	-0.102	-0.005
FAM122A (UniProt Q96E09)	-0.031	0.076	-0.048	0.023	0.143	0.025	-0.009	0.005	-0.052	0.062	-0.012
DNAJC7 (UniProt Q99615)	-0.067	-0.029	-0.204	-0.071	0.05	0.043	0.071	0.001	-0.03	-0.001	-0.034
FAM207A (UniProt Q9NSI2)	-0.005	0.076	-0.165	-0.042	0.052	0.015	0.106	0.356	0.099	-0.117	0.013
EXOC8 (UniProt Q8IYI6)	0.044	-0.044	-0.373 (active)	-0.039	0.108	0.051	0.084	0.035	0.045	-0.062	-0.013
DDOST (UniProt P39656)	0.003	-0.013	-0.057	0.014	0.007	-0.036	0.017	0.05	-0.017	-0.116	-0.014
ERCC2 (UniProt P18074)	-0.015	-0.011	-0.109	0.004	0.014	0.045	0.103	-0.052	-0.092	-0.039	0.154
EIF4A1 (UniProt P60842)	0.148	-0.08	-0.029	-0.044	0.079	0.068	0.088	-0.01	-0.01	-0.05	-0.083
DYNC1I2 isoform 5 (UniProt Q13409)	-0.021	-0.016	-0.023	0.059	-0.018	-0.044	0.015	0.004	-0.012	0.004	0.038
EEF1B2 (UniProt P24534)	0.012	-0.112	-0.035	-0.09	0.04	0.02	0.004	0.027	-0.007	-0.035	0.038
EED, A0A5F9ZI63	0.03	0.053	0.037	-0.029	-0.039	0.021	0.098	0.078	0.065	-0.078	0.037
DHRS7B (UniProt Q6IAN0)	-0.099	0.083	-0.012	0.117	-0.014	0.16	0.01	-0.05	-0.113	0.077	0.134
FAM160B1 (UniProt Q5W0V3)	0.04	-0.038	-0.211 (active)	-0.043	0.026	0.139	0.069	-0.026	-0.064	0	0.008
DDX5 (UniProt P17844)	-0.139	-0.032	-0.21	-0.135	0.067	0.073	0.072	-0.088	-0.158	-0.039	-0.019
